Only some compounds are listed: those with a hit (about 0.9% of all), similar ones and a draw of the others.
SRC3 TRFRET art: flags TR-FRET format artefacts in PPARgamma SRC-3 recruitment agonist screen; TR-FRET artefact counter-screen, PPARgamma/SRC-3 format; hits give high values; TR-FRET ratio at 8 µM; hit rate 0.39% among 99,000; AID 1048
PPARg SRC1 recr: agonists of human PPARgamma SRC-1 coactivator recruitment. hit rate 0.41% among 200,000. activation, % at 8 µM. PPARgamma-SRC-1 coactivator recruitment biochemical assay; in the data active = activation above about 19%;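 note: 0% = DMSO and 100% = reference agonist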
Target sequence (P37231 whole entry, looked up): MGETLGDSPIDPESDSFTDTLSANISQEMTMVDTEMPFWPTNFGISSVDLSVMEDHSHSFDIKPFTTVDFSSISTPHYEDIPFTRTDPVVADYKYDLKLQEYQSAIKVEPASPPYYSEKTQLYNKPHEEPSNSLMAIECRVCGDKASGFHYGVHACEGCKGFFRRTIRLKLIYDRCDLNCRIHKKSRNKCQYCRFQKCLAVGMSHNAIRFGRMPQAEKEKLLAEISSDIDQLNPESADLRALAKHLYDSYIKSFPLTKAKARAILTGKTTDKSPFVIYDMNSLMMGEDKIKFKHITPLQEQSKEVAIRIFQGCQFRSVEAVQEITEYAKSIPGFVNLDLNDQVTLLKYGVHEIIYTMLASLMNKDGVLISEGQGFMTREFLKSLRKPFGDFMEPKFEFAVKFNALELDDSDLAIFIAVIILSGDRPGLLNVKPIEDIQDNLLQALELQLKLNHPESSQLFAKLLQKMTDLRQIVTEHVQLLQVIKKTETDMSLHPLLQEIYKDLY
SRC1 TRFRET art: flags TR-FRET format artefacts in PPARgamma SRC-1 recruitment agonist screen | TR-FRET ratio at 8 µM | hit rate 0.34% among 99,000 | TR-FRET detection artefact counter-screen, emission ratio; hits give high values; in the data active = TR-FRET ratio above about 2300
PPARg SRC-3 ag: promotes SRC-3 coactivator recruitment by human PPARgamma. hit rate 0.26% among 200,000. P37231. biochemical PPARgamma/SRC-3 coactivator recruitment assay. activation, % at 8 µM; in the data active = activation above about 23%;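 note: 0% = DMSO and 100% = reference agonist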
TR-FRET SRC-2 ct: TR-FRET artefact, counter-screen to PPARgamma/SRC-2 agonist assay. hit rate 0.4% among 200,000. TR-FRET ratio at 8 µM. hits give high values
PPARg SRC-2 ag: PPARgamma-driven SRC-2 recruitment agonism | P37231 | PPARgamma LBD-SRC-2 recruitment, biochemical | activation, % at 8 µM | hit rate 0.34% among 200,000; in the data active = activation above about 22%;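 note: 0% = vehicle and 100% = reference agonist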
The depositor's hits bear a star; / = no result shown. Cut-off read from the data, not from the text of the source, unless noted: active = TR-FRET ratio above about 2000; inactive = the rest.

SMILES | SRC3 TRFRET art | PPARg SRC1 recr | SRC1 TRFRET art | PPARg SRC-3 ag | TR-FRET SRC-2 ct | PPARg SRC-2 ag
CCc1ccc2nc3c(c(C(=O)O)c2c1)CCC3 | / | 1 | / | 9 | 1632 | 9
O=C(CNS(=O)(=O)c1ccc(Br)s1)NCC1COc2ccccc2O1 (stereo unspecified) | / | 1 | / | -10 | 1575 | 2
Cc1cccc(N2CCN(C(=O)c3cc(C)oc3C)CC2C)c1 (stereo unspecified) | 1532 | 14 | 2332* | 1 | 1709 | 0
CCOC(=O)c1sc(=NC(=O)c2cccc(OC)c2)n(C)c1C | / | 80* | / | -5 | 1534 | -1
Cc1ccc(Sc2cnn(-c3ccccc3)c(=O)c2Cl)cc1 | / | 9 | / | 7 | 2023* | 19
COc1cccc(C2C(C(=O)c3ccc(C)o3)=C(O)C(=O)N2CCCN(C)C)c1 (stereo unspecified) | / | 0 | / | 8 | 1772 | 7
COc1ccc(CCNC(=O)c2c(O)c3c([nH]c2=O)CCCC3)cc1 | / | 0 | / | 11 | 1575 | 8
COc1ccccc1NC(=O)C1=C(C)NC(SCC(=O)c2ccccc2)=C(C#N)C1c1ccco1 (stereo unspecified) | / | 18 | / | 20 | 2496* | 16
COc1cccc(/C=c2/s/c(=C(\C#N)C(=O)N3CCOCC3)n(-c3ccccc3)c2=O)c1 | / | 6 | / | 48* | 1688 | 4
Cc1ccoc1C(=O)N1CCCCC1C(=O)O (stereo unspecified) | 1792 | 1 | 1688 | 0 | 1460 | 6
COc1cc(OC)cc(C(=O)NCC(=O)OCC(=O)c2ccc3c(c2)-c2ccccc2C3)c1 | 2602* | 8 | 2143 | 5 | 2065* | 7
Cc1cccc(NC(=S)Nc2ccc(N3CCOCC3)cc2)c1C | 1799 | 18 | 2122 | 11 | 1974* | 21
COc1cccc(Oc2ccc3nnc(C(F)(F)F)n3n2)c1 | 1598 | 15 | 1826 | 1 | 1813 | 5
O=S(=O)(c1ccccc1)N1CCN(c2nc(-c3cccs3)nc3ccccc23)CC1 | 1537 | 2 | 1800 | 0 | 1678 | 6
CCCCn1c(SCc2nc(N)nc(Nc3ccccc3C)n2)nc2ccccc2c1=O | / | -2 | / | -10 | 1460 | -5
COC(=O)c1[nH]c2cc(OC)c(OC)cc2c1NC(=O)Oc1ccccc1 | / | 4 | / | 28* | 1534 | 10
O=C(Nc1nc(-c2ccco2)c(-c2ccco2)s1)C1CCC1 | 1995 | 11 | 2403* | 12 | 1761 | 9
NC(=O)c1cccc2c(=O)oc3ccccc3c12 | / | 11 | / | 8 | 1531 | 9
COc1ccc(C(=O)Nc2nc3c(s2)CCCC3)cc1S(=O)(=O)N1CCCc2ccccc21 | 2089* | 1 | 2068 | 5 | 1754 | 10
Cc1ccc(-c2csc3ncnc(SCC(=O)NCc4ccc5c(c4)OCO5)c23)cc1 | / | 6 | / | 12 | 2614* | 2
Fc1ccc(C2CC(c3cccs3)=NN2C(=S)Nc2ccccc2)cc1 (stereo unspecified) | 1821 | 10 | 2336* | 4 | 1687 | 14
Cc1ccccc1NC(=S)N(CCCN1CCCCC1)Cc1ccco1 | 1580 | -4 | 1866 | 0 | 1704 | -4
CCOC(=O)N1CCN(C(=O)c2cn(CC)c3ccc(S(=O)(=O)N4CC(C)CC(C)C4)cc3c2=O)CC1 (stereo unspecified) | 1730 | -2 | 1676 | 2 | 1641 | 1
COc1ccccc1CNC(=O)CSc1nc(N)c(C#N)c(-c2cccs2)c1C#N | / | 3 | / | 30* | 1644 | 9
Cc1ccccc1CC1(CO)CCCN(C(=O)CCC(=O)c2ccccc2)C1 (stereo unspecified) | 1671 | 22* | 2022 | -1 | 1534 | 0
SMILES | SRC3 TRFRET art | PPARg SRC1 recr | SRC1 TRFRET art | PPARg SRC-3 ag | TR-FRET SRC-2 ct | PPARg SRC-2 ag
O=C(CSc1nnc(-c2ccc(F)cc2)c2ccccc12)Nc1ccccc1Cl | 2763* | 2 | 1880 | -1 | 1884 | 8
COC(=O)c1ccc(OC(=O)CCN2c3ccccc3Sc3ccccc32)cc1 | 2754* | 11 | 1971 | 6 | 2002* | 16
Cn1c(=O)c2[nH]c(-c3ccccc3)c(O)c2n(C)c1=O | 1758 | 8 | 2338* | 11 | 1679 | 10
CC(NC(=O)COC(=O)c1cn(-c2ccccc2)nc1-c1cccs1)c1ccccc1 (stereo unspecified) | / | 15 | / | 0 | 2073* | 7
CC(=O)NC1=NC(=O)/C(=C/c2cc(C)n(-c3cccc(C(=O)O)c3)c2C)S1 | 1697 | 0 | 2073 | 2 | 1638 | 5
CC(=O)Nc1nonc1NC(=O)COc1ccccc1 | 1552 | -10 | 1531 | -6 | 1566 | -7
C=CCNC(=O)c1ccc(-c2nc(-c3ccc(Cl)cc3Cl)cs2)cc1 | / | 19* | / | 5 | 1467 | 6
O=C(Cc1ccccc1)NC1c2ccccc2-c2ccccc21 | 1743 | 7 | 1972 | 4 | 1675 | 3
CC/C(C)=N/NC(=O)c1[nH]c2ccc(C)cc2c1-c1ccccc1 | 1693 | 5 | 2076 | 1 | 1988* | 7
OCCC1CN(Cc2cnc(N3CCOCC3)s2)CCN1C1CCCC1 (stereo unspecified) | 1713 | 1 | 1966 | 2 | 1571 | 0
CCCCN(CC)CCCNC(=O)CC1Nc2ccccc2NC1=O (stereo unspecified) | / | 11 | / | 13 | 1542 | 22*
O=C(CCn1cnnn1)Nc1ccc(F)cc1 | 1669 | 2 | 1853 | 1 | 1524 | 8
COc1ccc(CCNC(=O)COc2ccc(C)nc2[N+](=O)[O-])cc1 | 1746 | 3 | 1809 | 1 | 1371 | 4
CSc1ccccc1NC(=O)c1cc(-c2cccnc2)nc2ccc(Br)cc12 | 2157* | 8 | 1916 | 9 | 1531 | 3
S=C(NCc1ccc(Cl)cc1Cl)Nc1ccccc1 | 1623 | 6 | 1828 | 23* | 1553 | 3
CC(C)C1CC(C(F)(F)F)n2nc(C(=O)O)cc2N1 (stereo unspecified) | 1729 | 5 | 1719 | 2 | 2157* | 17
O=C(CSc1nc2c(c(=O)[nH]1)CCC2)Nc1cccc(Cl)c1 | / | 5 | / | -14 | 1428 | -5
CCCC(=O)Nc1nnc(-c2ccco2)s1 | / | 13 | / | 7 | 1854 | 5
O=C(COC(=O)c1ccccc1NC(=O)c1ccco1)NC1CC1 | 1562 | 1 | 2082 | -3 | 2060* | 13
CN(C(=O)COC(=O)CNC(=O)c1ccc(Cl)cc1Cl)c1ccccc1 | 1407 | -4 | 1739 | -3 | 1446 | -2
CCOc1ccc(/C=N/n2cc(-c3ccccc3)[nH]c2=S)cc1 | 1762 | 24* | 1892 | 10 | 1503 | 3
CCOc1ccc(N=C2NN=C(c3cc(C)n(CC4CCCO4)c3C)CS2)cc1 (stereo unspecified) | 1828 | 22* | 1953 | 2 | 1711 | 3
COc1ccccc1-c1cc(-c2ccccc2)nc(SC(C(N)=O)c2ccccc2)c1C#N (stereo unspecified) | / | 8 | / | -1 | 3201* | 7
